# Screen size: about 310,000 compounds; about 2,200 (0.71%) showed an effect of 50% or more. Effects have a minus sign here. For the sample, strong results were picked, then their nearest neighbours and some compounds at random.
# Molecular target: human ether-à-go-go-related gene (hERG) potassium channel (human, UniProt Q12809)
# Assay: primary screen, population patch clamp on CHO cells stably expressing hERG; higher = less effect of the substance
# Chain of human ether-à-go-go-related gene (hERG) potassium channel (Q12809 whole entry, looked up): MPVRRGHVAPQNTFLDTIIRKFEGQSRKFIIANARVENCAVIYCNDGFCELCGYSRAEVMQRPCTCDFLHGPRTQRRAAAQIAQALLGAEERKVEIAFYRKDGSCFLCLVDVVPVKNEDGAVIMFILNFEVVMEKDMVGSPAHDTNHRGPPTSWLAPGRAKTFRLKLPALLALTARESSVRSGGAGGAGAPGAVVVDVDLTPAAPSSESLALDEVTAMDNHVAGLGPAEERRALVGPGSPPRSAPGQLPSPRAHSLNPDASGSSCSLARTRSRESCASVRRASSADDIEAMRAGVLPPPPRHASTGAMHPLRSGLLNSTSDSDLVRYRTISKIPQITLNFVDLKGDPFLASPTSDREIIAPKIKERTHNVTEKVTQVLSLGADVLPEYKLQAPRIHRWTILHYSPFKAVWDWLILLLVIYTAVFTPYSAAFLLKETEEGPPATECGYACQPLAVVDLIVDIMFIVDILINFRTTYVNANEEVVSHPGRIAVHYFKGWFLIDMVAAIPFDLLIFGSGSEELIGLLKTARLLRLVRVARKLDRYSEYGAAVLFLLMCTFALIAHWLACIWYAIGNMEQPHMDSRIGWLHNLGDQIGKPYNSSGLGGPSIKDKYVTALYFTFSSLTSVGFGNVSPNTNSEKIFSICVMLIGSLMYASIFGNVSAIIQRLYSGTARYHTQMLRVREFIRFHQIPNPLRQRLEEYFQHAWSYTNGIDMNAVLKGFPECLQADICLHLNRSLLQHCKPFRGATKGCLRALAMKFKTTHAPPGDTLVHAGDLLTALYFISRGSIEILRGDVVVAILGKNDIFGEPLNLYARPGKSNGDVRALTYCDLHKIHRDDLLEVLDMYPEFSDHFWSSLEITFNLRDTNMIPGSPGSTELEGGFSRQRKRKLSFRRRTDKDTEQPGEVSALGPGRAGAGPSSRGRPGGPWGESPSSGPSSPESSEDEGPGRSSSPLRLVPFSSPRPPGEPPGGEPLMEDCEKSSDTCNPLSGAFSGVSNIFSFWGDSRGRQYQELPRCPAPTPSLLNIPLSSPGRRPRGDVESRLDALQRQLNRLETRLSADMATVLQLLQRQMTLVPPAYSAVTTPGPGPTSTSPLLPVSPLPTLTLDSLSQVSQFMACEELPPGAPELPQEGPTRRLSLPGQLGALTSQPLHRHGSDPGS
row,SMILES,"hERG current change (%, negative = inhibition) at 1uM [%]"
1,CCN1CCN(C(=O)Cn2ncc3c2-c2ccccc2OC3)CC1,0.123
2,CCc1ccccc1NC(=O)Nc1c(C)n(C)n(-c2ccccc2)c1=O,-14.2
3,CCC(=O)Nc1ccc(-c2nnc(SCC(=O)NCC3CCCO3)n2C)cc1 (centres unmarked),14.4
4,CCOC(=O)C1(CCOc2ccccc2)CCN(Cc2cccc(-n3cccn3)c2)CC1,-68.5
5,O=C(c1ccccc1)N1CCN(c2ccccc2F)CC1,9.77
6,CCN(CC)CCCN=Cc1c(-c2ccccc2)[nH]n(-c2nc3ccccc3s2)c1=O,-81.7
7,COc1ccc(NC(=O)NCCN2CCN(c3cc(OC)ccc3OC)CC2)cc1,13.5
8,COc1ccc(C(=O)Nc2ccc(S(=O)(=O)N3CCCCC3)cc2)cc1OC,-0.152
9,Cl.OC(COCc1ccc(Cl)cc1)CN1CCc2ccccc2C1 (centres unmarked),-27.3
10,COc1ccccc1NS(=O)(=O)c1ccc(C)c(C(=O)NCC2CCCO2)c1 (centres unmarked),-14.5
11,COCCCN(Cc1ccco1)C(=O)Cn1ncc2c([nH]c3ccccc32)c1=O,-5.46
12,Cc1ccc(S(=O)(=O)c2cc3c(=O)n4ccccc4nc3n(C3CCCC3)c2=N)cc1,3.8
13,O=C(O)CN(Cc1ccco1)S(=O)(=O)c1ccc(F)cc1,11.9
14,CC(=O)c1ccc(NC(=O)C(C)N(C)CC(=O)Nc2ccccc2Cl)cc1 (centres unmarked),14.4
15,Cc1ccc(NC(=S)NCCN(C2CCCCC2)C2CCCC2)cc1,-10.5
16,COc1ccc(NC(=O)c2cccn(CC=C(C)C)c2=O)cc1,11.5
17,Cc1ccc(-c2cc(C(=O)Nc3cccnc3)c3ccccc3n2)s1,12.1
18,CC1CCN(S(=O)(=O)c2ccc3c(c2)n(C)c(=O)n3C)CC1,0.216
19,CC(Nc1nc(N2CCN(CCO)CC2)nc2ccccc12)c1ccccc1 (centres unmarked),-25.9
20,CN(C(=O)c1cccs1)c1ccc(OCC(=O)N2CCC(C(N)=O)CC2)cc1,25.6
21,CCOc1ccc(/C=N/NC(=O)C2CC2)cc1OC,19.1
22,Cc1ccc(S(=O)(=O)c2ccc(Cl)cc2)cc1S(=O)(=O)N1CCOCC1,3.5
23,COc1cc(S(=O)(=O)Nc2ccccc2N2CCCCC2)ccc1NC(C)=O,-4.5

row,SMILES,"hERG current change (%, negative = inhibition) at 1uM [%]"
1,O=C(CN1CCN(Cc2ccccc2)CC1)NCc1ccc(Cl)cc1,-13.4
2,CCOC(=O)C1(Cc2ccccc2)CCN(Cc2cccc(OC)c2O)CC1,-31
3,O=c1c2ccccc2nc(SCCN2CCCCC2)n1CCc1ccccc1,-10
4,Cl.O=S(=O)(c1ccccc1)N(CC(O)CN1CCCCC1)c1ccccc1 (centres unmarked),-21
5,CCCCCn1cc(C(=O)C(=O)N2CCOCC2)c2ccccc21,7.53
6,CCN(CC)CCCN(C(=O)c1ccco1)c1nc(-c2ccc(Cl)cc2)cs1.Cl,-25.5
7,N=c1c(C(=O)NCc2ccc(F)cc2)cc2c(=O)n3ccccc3nc2n1CCCN1CCOCC1,-91.8
8,c1ccc(-c2nc(N3CCCCCC3)c3ccccc3n2)nc1,-82.3
9,CCOC(=O)c1ccc(NC(=S)N(CCCN2CCCCC2)Cc2ccco2)cc1,-71.3
10,O=C(NC1CCN(Cc2ccccc2Cl)CC1)c1ccccc1,10
11,CC1CC(C)CN(CCCOc2ccccc2[N+](=O)[O-])C1.O=C(O)C(=O)O (centres unmarked),5.91
12,Cc1ccccc1OCCN1CCC(Cc2ccccc2)CC1.O=C(O)C(=O)O,-10
13,Cc1ccsc1/C=N/n1c(-c2ccncc2)n[nH]c1=S,19.8
14,CSc1ccc(C(=O)C2CCCN(Cc3cccc4nccnc34)C2)cc1 (centres unmarked),-82
15,CC1CCN(C(=O)C2CCN(CCCc3ccccc3)CC2)CC1.O=C(O)C(=O)O,-23.5
16,COc1ccc(CN2CCOCCOCCN(Cc3ccc(OC)cc3)CCOCCOCC2)cc1,-84.1
17,O=C(NC1(C(F)(F)F)NC(=O)N(Cc2ccco2)C1=O)c1cccs1 (centres unmarked),19.2
18,C=CCn1c(=N)n(CC(O)COc2ccccc2OC)c2ccccc21.Cl (centres unmarked),-43.5
19,Cc1cccc(N(CC(O)CN(C)C)S(=O)(=O)c2ccccc2)c1.Cl (centres unmarked),-50.1
20,CCCN1CCN(c2nc(-c3cccs3)nc3ccccc23)CC1,-16.1
21,Clc1ccccc1CSc1nnc(-c2cccnc2)n1Cc1ccco1,-14.2
22,Cl.OC(COc1ccccc1)CN1CCN(CC(O)COc2ccccc2)CC1 (centres unmarked),-19.5
23,COCCNC(=S)N(Cc1cccs1)Cc1cc2cccc(C)c2[nH]c1=O,15.9

row,SMILES,"hERG current change (%, negative = inhibition) at 1uM [%]"
1,C=CCOc1ccccc1CN1CCC(Oc2ccc(C(=O)N3CCCCC3)cc2)CC1,-3.91
2,C=CCC(=O)N(CC)CC1CCCN(CCc2cccc(F)c2)C1 (centres unmarked),-17.6
3,C#CCCOC(=O)N1C2=NC(C(=O)OC)=C(C(=O)OC)[C@@H]3N(C)c4ccc(OC)cc4[C@]23C[C@H]1C(=O)OC,-0.338
4,COc1ccc(Cc2noc(CN3CCCC(C(=O)c4cccs4)C3)n2)cc1OC (centres unmarked),9.47
5,CCOc1ccc(N(C(=O)c2cnsn2)C(C(=O)NC2CCCCC2)c2ccncc2)cc1 (centres unmarked),-52.1
6,C=CCn1c(SCC(=O)O)nnc1-c1cccs1,9.03
7,O=C(CSc1nn(-c2ccc(F)cc2)c(=S)s1)N1CCN(C(=O)c2ccco2)CC1,-64.6
8,CCN(CC)c1ccc(NC(=O)C2CCC(CNc3c(N4CCCC4)c(=O)c3=O)CC2)c(C)c1 (centres unmarked),13.6
9,O=C(O)C1CSC(c2ccccc2)N1C(=O)c1ccco1 (centres unmarked),10
10,COc1ccc(CN2CCN(Cc3c[nH]c4ccccc34)CC2)cc1.O=C(O)C(=O)O,-27.2
11,CC(C)Sc1nc2c(c(=O)[nH]c(=O)n2C)n1Cc1ccc(Cl)cc1,4.3
12,O=C(NCCN1CCOCC1)c1cc([N+](=O)[O-])cc([N+](=O)[O-])c1,12.5
13,COc1ccc(OC)c(-c2cc(C(=O)NCc3ccc(Cl)cc3)no2)c1,12.1
14,OCCC1CN(Cc2cccn2-c2nccs2)CCN1Cc1ccc(F)c(F)c1 (centres unmarked),-85
15,COc1cccc(CC2(CO)CCN(Cc3cccn3-c3cccnc3)CC2)c1,-6.04
16,NC(=O)c1oc2ccccc2c1NC(=O)c1ccc(F)cc1,11.1
17,CCOc1ccccc1NC(=O)C(NCC1(N2CCCCC2)CCCCC1)c1ccccc1.O=C(O)C(=O)O (centres unmarked),-57.4
18,COc1ccc(C(=O)NC2CC2)cc1OC1CCN(Cc2ccc(F)cc2)CC1,-81.9
19,O=c1cc(O)c2c(=O)n(C3CCCCC3)c3ccccc3c2o1,10.4
20,COCCCn1c(C(=O)N2CCOCC2)cc2c(=O)n3cccc(C)c3nc21,1.75
21,O=C(O)C(=O)O.OC(COC(c1ccc(F)cc1)c1ccc(F)cc1)CN1CCCC1 (centres unmarked),-62
22,Cc1ccc(NC(=O)CCc2ccc(C)o2)cc1,7.21
23,COc1ccc(/C=N/NC(=O)c2ccncc2)cc1CN1CCOCC1,6.59

row,SMILES,"hERG current change (%, negative = inhibition) at 1uM [%]"
1,O=C(OCC(=O)N(C1CCCCC1)C1CCCCC1)c1ccco1,9.71
2,CCN1CCCC1Cn1cnc2c([nH]c3ccc(C)cc32)c1=O (centres unmarked),-63.4
3,Cc1ccc(C2=CC(=O)C[C@H](c3ccc(Cl)cc3)C2)cc1,10.4
4,O=S(=O)(NCc1cccnc1)c1ccc(Br)c2ccccc12,7.97
5,CN(C)c1ccc(/C=C(/NC(=O)c2ccccc2)C(=O)NCCCn2ccnc2)cc1,16.1
6,Cc1ccc(-n2c(-c3ccccc3)c[n+]3c2CCc2ccccc2-3)c(C)c1.[Br-],-82.5
7,CC1CCC(C(C)C)C(OC(=O)Cn2c(-c3ccccc3)[n+](C)c3ccccc32)C1.[Cl-] (centres unmarked),-42.1
8,O=C(CSc1nnc(-c2ccco2)o1)N1c2ccccc2CCc2ccccc21,9.21
9,Cc1nonc1C1CCCN1C(=O)c1cc(COc2ccc(F)cc2Cl)on1 (centres unmarked),8.74
10,COc1ccc(OC)c(CN2CCN(C(=O)Cc3ccccc3)CC2)c1.O=C(O)C(=O)O,17.6
11,CC[n+]1c(/C=C2\C=C(C)CC(C)(C)C2)sc2ccccc21.[I-],-4.87
12,CN(C)CCCN(C(=O)COc1ccccc1)c1nc2c(Cl)cccc2s1.Cl,-45.5
13,COC(=O)c1cc2sccc2n1CC(=O)Nc1ccc(OC)c(OC)c1OC,9.49
14,Cc1[nH][nH]c(=O)c1C=NCc1cccnc1,14.3
15,CCOC(=O)Nc1nc(C)c(C(=O)N(C)C)s1,-1.49
16,COc1ccc(C(CCNCc2ccc(N(C)C)cc2)c2ccccc2)cc1 (centres unmarked),-56.4
17,CCCCNC(=O)/C(=C/c1ccccc1)NC(C)=O,1.06
18,CCOc1ccc(CN2CCN(CC3CC3)CC2CCO)cc1 (centres unmarked),-20.7
19,O=c1cc2oc3cc(O)c(O)cc3c(-c3ccccc3[N+](=O)[O-])c-2cc1O,8.61
20,O=C(c1ccc2c(=O)n(Cc3ccccc3Cl)c(=S)[nH]c2c1)N1CCOCC1,13

# From paper PMC4336329 (PLoS ONE, 2015)
